Screens (PubChem BioAssay)
Hits are enriched below; roughly 4.3% of the tested compounds scored in any of these assays.
BoNT F protease = BoNT/F light chain protease inhibitors, primary screen, biochemical, flow cytometry, MLPCN library; Botulinum neurotoxin type F light chain protease (Clostridium botulinum); Multiplex microsphere protease cleavage assay; inhibition, % at 10 µM; 360,000 compounds, 0.22% hits; in the data active = inhibition above about 35%, passing the limit was not always enough; inconclusive = no clear call, values can overlap the other calls; note: plate controls were buffer without enzyme for full effect and enzyme alone for no effect
Anthrax LF prot = Bacillus anthracis LF protease inhibitors, primary screen, biochemical, multiplex microsphere, MLPCN library. 360,000 compounds, 0.12% hits. multiplex microsphere protease cleavage assay. AID 588501, 2011. inhibition, % at 10 µM. Lethal factor (Bacillus anthracis), P15917; note: plate controls were buffer without enzyme for full effect and enzyme alone for no effect
Target sequence (P15917 whole entry, looked up): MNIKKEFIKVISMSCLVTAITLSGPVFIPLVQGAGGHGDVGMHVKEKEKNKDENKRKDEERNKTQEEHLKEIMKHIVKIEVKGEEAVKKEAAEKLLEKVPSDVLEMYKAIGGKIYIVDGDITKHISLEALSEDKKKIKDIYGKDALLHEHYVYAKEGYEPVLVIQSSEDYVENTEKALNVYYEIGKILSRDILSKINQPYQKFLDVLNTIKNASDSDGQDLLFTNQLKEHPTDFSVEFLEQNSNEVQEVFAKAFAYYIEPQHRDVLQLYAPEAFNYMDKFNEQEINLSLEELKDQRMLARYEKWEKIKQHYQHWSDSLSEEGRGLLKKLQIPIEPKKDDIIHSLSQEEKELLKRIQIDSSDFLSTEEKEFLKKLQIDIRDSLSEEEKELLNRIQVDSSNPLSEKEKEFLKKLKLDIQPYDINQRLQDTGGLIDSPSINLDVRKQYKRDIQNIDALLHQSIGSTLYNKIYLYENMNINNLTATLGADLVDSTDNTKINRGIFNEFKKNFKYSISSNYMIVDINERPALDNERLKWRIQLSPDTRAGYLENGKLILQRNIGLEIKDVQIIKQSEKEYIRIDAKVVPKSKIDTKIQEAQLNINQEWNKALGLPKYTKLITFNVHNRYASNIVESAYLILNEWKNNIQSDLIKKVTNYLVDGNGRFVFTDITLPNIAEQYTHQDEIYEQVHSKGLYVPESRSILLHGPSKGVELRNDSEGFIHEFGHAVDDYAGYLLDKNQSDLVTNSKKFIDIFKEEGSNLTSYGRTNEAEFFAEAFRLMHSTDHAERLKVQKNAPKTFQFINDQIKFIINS
MazEF act = activators of E. coli MazEF toxin-antitoxin RNase, primary screen, biochemical, fluorescence, uHTS; Endoribonuclease toxin MazF (Escherichia coli (strain K12)), P0AE70; FAM/BHQ RNA-DNA oligo cleavage fluorescence, 5 h; activation, % at 20 µM; 350,000 compounds, 0.32% hits; AID 504720, 2011; in the data active = activation above about 50%
PfHsp40 yeast = rescue of yeast from PfHsp40 toxicity, primary screen, S. cerevisiae, ATP luminescence. 340,000 compounds, 0.68% hits. growth rescue, % at 12.5 µM. AID 504582, 2011. S. cerevisiae expressing PfHsp40, growth rescue; in the data active = growth rescue above about 28%, passing the limit was not always enough; inconclusive = no clear call, values can overlap the other calls;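 note: yeast W303a lacking pdr1 and pdr3 grown in galactose medium; growth measured after three days at 30 °C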
BoNT-A LC inh2 = BoNT/A light chain protease inhibitors, primary screen, biochemical, flow cytometry, MLPCN library | Botulinum neurotoxin type A light chain protease (Clostridium botulinum A str. ATCC 3502) | multiplex microsphere protease substrate cleavage | inhibition, % at 10 µM | 360,000 compounds, 0.17% hits | AID 588499, 2011; note: plate controls were buffer without enzyme for full effect and enzyme alone for no effect
Autofluor counter = compound fluorescence in toxin protease inhibitor counterscreen. compound autofluorescence counterscreen, microsphere flow cytometry; stronger effect = higher value. fluorescence intensity (test concentration not listed). 360,000 compounds, 3.1% hits. AID 624483; in the data active = fluorescence intensity above about 16000; inconclusive = no clear call, values can overlap the other calls
Starred values were filed as active, the others as inactive; ? = inconclusive; . = no result given; ! = a repeat was not active. Cut-off read from the data, not from the text of the source, unless noted: active = inhibition above about 30%; inconclusive = no clear call, values can overlap the other calls; inactive = below that.

SMILES	BoNT F protease	Anthrax LF prot	MazEF act	PfHsp40 yeast	BoNT-A LC inh2	Autofluor counter
COC(=O)C(Cc1ccccc1)NC(=O)CNC(=O)c1ccc(Br)cc1 (stereo unspecified)	-5	-2	-28	0	0	4505
COc1ccc(C(=O)c2ccccc2)cc1	-9	-2	5	3	0	2033
Cc1cc(Cl)ccc1OCCCC(=O)N1CCN(C(=O)c2ccco2)CC1	8	-4	-5	0	3	21790*
COc1ccc(-c2cc3c(c4c2ccn4C)C2CCC3O2)cc1OC (stereo unspecified)	-8	-4	.	.	1	6255
Cc1cccc(C(=O)NC(=S)NNC(=O)c2ccc(Cl)cc2)c1	-10	1	5	75*	0	2323
Cc1cc(=O)oc2cc(OCC(=O)N(C)C3CCS(=O)(=O)C3)c(Cl)cc12 (stereo unspecified)	2	-3	8	0	2	5912
COc1ccc(C2SCC(=O)Nc3c2c(C)nn3-c2ccccc2)cc1 (stereo unspecified)	-10	1	3	0	-1	5052
Cc1nc2cc3nc(C(F)(F)F)[nH]c3cc2[nH]1	-5	1	-5	-1	0	2529
COc1ccc(N2CC(C(=O)NCCc3ccc(OC)c(OC)c3)CC2=O)cc1 (stereo unspecified)	-5	-4	4	-1	0	22233*
COc1ccc(C)cc1S(=O)(=O)N1CCC(C)CC1	5	3	6	-1	4	21743*
Cc1cc(NS(=O)(=O)c2ccc(NC(=O)CSc3nnc(-c4ccco4)n3Cc3ccco3)cc2)nc(C)n1	-1	1	7	54*	0	2958
CCCOc1cc2c(C#N)c(N3CCCC3)nc(N)c2c(N)n1	-8	-4	63*	1	0	2902
CCCCCCC(CC(=O)NCc1cccnc1)CC(=O)NCc1cccnc1	?	-6	10	0	-4	4135
COc1ccccc1NC(=O)C1CCN(c2ncccn2)CC1	-2	-3	0	-1	-1	21787*
CSCCC(NC(=O)C1CCC(C)CC1)C(=O)O (stereo unspecified)	-6	-3	6	0	?	23567*
CS(=O)(=O)NCCCNc1ccc(Cl)cc1[N+](=O)[O-]	1	1	9	2	1	22714*
CCCOC(=S)N/C(=N\S(=O)(=O)c1ccccc1)c1ccccc1	0	-3	0	0	-1	23253*
CCC(C)C(=O)Nc1nc2ccc(OC)cc2s1 (stereo unspecified)	.	.	5	1	.	.
COCOCCn1cc(CN2CCS(=O)(=O)N(Cc3ccc(-c4ccc(OC)cc4)cc3)C(C)C2=O)nn1 (stereo unspecified)	5	-2	1	.	-1	3596
CC[C@H]1C=C[C@@H](C(C(=O)OC)C(=O)OC)CN1C(C)=O	-25	-5	3	0	-2	4374
COc1ccccc1N1CCN(C2CC(=O)N(c3cccc(Cl)c3)C2=O)CC1 (stereo unspecified)	.	.	5	2	.	.
Cc1ccnc(N2CCC(C(=O)NNC(=O)c3ccncc3)CC2)n1	-4	-5	7	-2	0	3222
Cc1ccccc1NC(=O)CN1C(=O)S/C(=C/c2cccnc2)C1=O	8	2	9	0	0	6006
Nc1c(N=O)c(=O)[nH]c(=O)n1-c1ccccc1	?	1	0	-1	0	4218
NNC(=O)Cn1c(-c2ccccc2)cc(=O)n2ncnc12	-7	0	14	-1	-1	4629
SMILES	BoNT F protease	Anthrax LF prot	MazEF act	PfHsp40 yeast	BoNT-A LC inh2	Autofluor counter
CN(c1ccccc1C(=O)O)S(C)(=O)=O	4	-3	3	1	4	18576*
O=C(NCc1n[nH]c(=S)n1-c1ccc(Cl)c(Cl)c1)c1ccco1	-3	-2	7	-1	0	4384
Fc1ccc(Nc2nc(NCc3cccs3)nc3ccsc23)cc1	-7	-2	.	.	0	4011
Oc1ccc(-c2nc3ccccc3s2)c(O)c1	7	-6	2	244*	-2	4479
CCN(CC)C(=O)C1=C(C)N(CCCOC)C(=O)C(CC(=O)NC2CCCC2)C1 (stereo unspecified)	0	-4	7	.	0	3652
Cc1cc(C)cc(OCC(=O)Nc2nonc2NC(=O)COc2cc(C)cc(C)c2)c1	2	-11	5	0	?	18944*
COc1cc(SC#N)ccc1N=Cc1c(C)[nH]n(-c2cccc3ccccc23)c1=O	.	.	5	.	.	.
Cc1cc(C)c(C2=NOC(O)(C(F)(F)F)C2)c(=O)[nH]1 (stereo unspecified)	-4	0	0	0	0	2539
Cn1nccc1C(=O)OCC(=O)Nc1nc(-c2ccccc2)cs1	1	0	-2	0	?	22484*
CC(=O)O/N=C/c1c(N2CCOCC2)n(C)c2ccccc12	-1	-6	4	-1	-2	23889*
ClCC1CN(Cc2ccccc2Cl)CCO1 (stereo unspecified)	-2	4	10	-2	0	4542
O=C(c1ccccc1)c1ncc(C(F)(F)F)cc1Cl	-5	-2	-2	2	-2	20699*
CCN(CCCNC(=O)CNC(=O)c1nn(-c2ccc(OC)cc2)c(=O)c2ccccc12)c1cccc(C)c1	-6	0	-4	0	-2	5781
Cc1cc(C)nc(NC(=O)c2cccc(Cl)c2)n1	0	2	9	0	2	22692*
COC(=O)N1CCCCC1c1cc(C(=O)NCc2ccccc2)no1 (stereo unspecified)	1	-6	.	.	0	4179
COCCCNC(=O)/C=C/c1cccc(Cl)c1	-2	-3	-3	0	0	20665*
O=C(O)c1cccc(CSc2nnc(Cc3ccccc3)o2)c1	-2	1	-7	0	?	22785*
CCOc1cc(CNCCc2ccc(S(N)(=O)=O)cc2)ccc1OCc1ccccc1	-18	-2	10	-1	-5	22507*
Cc1[nH]c(=O)c(C#N)c2c1CCCC2	4	-2	6	0	4	22068*
O=[N+]([O-])c1ccc(NC2CCN(Cc3ccccc3)CC2)c2ccncc12	2	4	58*	2	5	5331
CCc1ccccc1N1CC(C(=O)Nc2nccs2)CC1=O (stereo unspecified)	-1	-5	5	-1	-1	3758
COc1ccc(NC(=O)C2CCN(C(=O)NCc3ccccc3)CC2)cc1	2	-2	11	1	1	16148*
COc1ccccc1-c1cc(C(=O)Nc2cc(C)nn2-c2ccccc2)no1	6	-8	8	0	3	20928*
